Assay results: PubChem BioAssay AID1159580 (chemical genetic matrix, 2015)
Values joined by “and” are separate entries in the source; they are usually repeats but may differ in a detail not shown here. Equal values may be shown once. The whole screen tested about 5,500 compounds, of which about 2,000 (36%) were called active. About 18% were inconclusive and are not listed. Rule as the data show it: active = normalized growth mostly below about 0.91 (no sharp cut-off); inconclusive = no clear call, values can overlap the other calls; inactive = mostly above about 0.92. Some of the results follow.

Assay: chemical genetic growth profiling, strain panel (AID 1159580);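 also: tested at 20 µM; growth read once vehicle control cultures reached saturation at 30 °C; 1 = growth at the plate median or of vehicle wells; lower values mean less growth of the strain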
Details: S. cerevisiae deletion strains, growth OD

Measured: normalized growth

COC(=O)[C@@H]1OC(=O)[C@H]2O[C@@]23[C@@]1(C)CCC1[C@@]2(C)CCC(=O)C(C)(C)C2C[C@@H](OC(C)=O)[C@]13C (some centres not stated)
inactive: locus YAL021C, strain ccr4, stronger effect = lower value 1.04 | locus YAL026C, strain drs2, stronger effect = lower value 0.992 | locus YAL030W, strain snc1, stronger effect = lower value 0.989 | locus YBL061C, strain skt5, stronger effect = lower value 0.994 | locus YBR009C, strain hhf1, stronger effect = lower value 1.03 | locus YBR021W, strain FUR4, stronger effect = lower value 0.997 | locus YBR023C, strain chs3, stronger effect = lower value 1 | locus YBR171W, strain sec66, stronger effect = lower value 0.959 | locus YBR229C, strain ROT2, stronger effect = lower value 1.01 | locus YBR231C, strain swc5, stronger effect = lower value 0.974 | locus YBR279W, strain paf1, stronger effect = lower value 1.02 | locus YCL011C, strain gbp2, stronger effect = lower value 0.998 | locus YCL016C, strain dcc1, stronger effect = lower value 1.03 | locus YCL029C, strain bik1, stronger effect = lower value 0.997 | locus YCL069W, strain vba3, stronger effect = lower value 0.987 | locus YCR088W, strain abp1, stronger effect = lower value 0.972 | locus YDL005C, strain med2, stronger effect = lower value 0.969 | locus YDL035C, strain GPR1, stronger effect = lower value 0.998 | locus YDL040C, strain nat1, stronger effect = lower value 0.987 | locus YDL074C, strain BRE1, stronger effect = lower value 1.01 | locus YDL101C, strain DUN1, stronger effect = lower value 1.02 | locus YDL134C, strain PPH21, stronger effect = lower value 1.01 | locus YDL185W, strain tfp1, stronger effect = lower value 1.01 | locus YDL192W, strain arf1, stronger effect = lower value 0.988 | locus YDR001C, strain nth1, stronger effect = lower value 0.983 | locus YDR069C, strain doa4, stronger effect = lower value 0.953 | locus YDR101C, strain arx1, stronger effect = lower value 0.993 | locus YDR137W, strain rgp1, stronger effect = lower value 1 | locus YDR159W, strain sac3, stronger effect = lower value 0.92 | locus YDR162C, strain NBP2, stronger effect = lower value 0.999 | locus YDR195W, strain ref2 0.926 | locus YDR297W, strain sur2, stronger effect = lower value 1 | locus YDR318W, strain mcm21, stronger effect = lower value 1.01 | locus YDR334W, strain swr1, stronger effect = lower value 0.967 | locus YDR388W, stronger effect = lower value 1.01 | locus YDR392W, strain spt3, stronger effect = lower value 0.993 | locus YDR502C, strain sam2, stronger effect = lower value 1.02 | locus YEL003W, strain gim4, stronger effect = lower value 0.986 | locus YEL037C, strain rad23, stronger effect = lower value 0.974 | locus YEL061C, strain CIN8 (second series), stronger effect = lower value 0.975 | locus YEL061C, strain CIN8, stronger effect = lower value 1 | locus YER015W, strain faa2, stronger effect = lower value 0.98 | locus YER016W, strain bim1, stronger effect = lower value 0.98 | locus YER110C, stronger effect = lower value 1 | locus YER111C, strain swi4, stronger effect = lower value 0.984 | locus YER155C, strain BEM2 (second series), stronger effect = lower value 1.01 | locus YER155C, strain BEM2, stronger effect = lower value 1.01 | locus YER167W, strain BCK2, stronger effect = lower value 0.988 | locus YFR010W, strain ubp6, stronger effect = lower value 0.966 | locus YGL078C, strain dbp3, stronger effect = lower value 1.02 | locus YGL086W, strain mad1, stronger effect = lower value 1 | locus YGL167C, strain pmr1, stronger effect = lower value 0.993 | locus YGL173C, strain kem1, stronger effect = lower value 0.985 | locus YGL227W, strain vid30, stronger effect = lower value 0.986 | locus YGL240W, strain doc1, stronger effect = lower value 0.953 | locus YGL248W, strain PDE1, stronger effect = lower value 1.02 | locus YGL253W, strain hxk2, stronger effect = lower value 0.958 | locus YGR135W, strain pre9, stronger effect = lower value 1.06 | locus YGR252W, strain gcn5, stronger effect = lower value 1.05 | locus YHR013C, strain ard1, stronger effect = lower value 1 | locus YHR027C, strain rpn1, stronger effect = lower value 0.976 | locus YHR030C, strain SLT2, stronger effect = lower value 1 and 0.997 | locus YHR079C, strain IRE1 (second series), stronger effect = lower value 1.01 | locus YHR079C, strain IRE1, stronger effect = lower value 0.999 | locus YHR094C, strain hxt1, stronger effect = lower value 1.02 | locus YHR129C, strain ARP1, stronger effect = lower value 1.01 | locus YHR142W, strain chs7, stronger effect = lower value 0.976 | locus YHR200W, strain rpn10, stronger effect = lower value 1.02 | locus YIL066C, strain RNR3, stronger effect = lower value 0.984 | locus YIL073C, strain SPO22, stronger effect = lower value 0.998 | locus YIL125W, strain kgd1, stronger effect = lower value 1 | locus YIR030C, strain dcg1, stronger effect = lower value 0.998 | locus YJL092W, strain hpr5, stronger effect = lower value 0.971 | locus YJL095W, strain BCK1 (second series), stronger effect = lower value 0.964 | locus YJL095W, strain BCK1, stronger effect = lower value 1.03 and 0.994 | locus YJL115W, strain asf1, stronger effect = lower value 0.965 | locus YJL129C, strain trk1, stronger effect = lower value 0.939 | locus YJL134W, strain LCB3, stronger effect = lower value 0.994 | locus YJL154C, strain vps35, stronger effect = lower value 0.989 | locus YJL164C, strain tpk1, stronger effect = lower value 1.03 | locus YJL166W, strain qcr8, stronger effect = lower value 0.972 | locus YJL168C, strain set2, stronger effect = lower value 1.01 | locus YJL187C, strain SWE1 (second series), stronger effect = lower value 1.04 | locus YJR066W, strain TOR1, stronger effect = lower value 0.912 | locus YKL009W, strain mrt4, stronger effect = lower value 0.977 | locus YKL068W, stronger effect = lower value 0.998 | locus YKL085W, strain MDH1 (second series), stronger effect = lower value 0.998 | locus YKL085W, strain MDH1, stronger effect = lower value 0.998 | locus YKL160W, strain elf1, stronger effect = lower value 1.07 | locus YKL190W, strain CNB1, stronger effect = lower value 1 | locus YKR001C, strain vps1, stronger effect = lower value 0.994 | locus YKR026C, strain gcn3, stronger effect = lower value 0.966 | locus YKR091W, strain srl3, stronger effect = lower value 0.992 | locus YLL001W, strain dnm1, stronger effect = lower value 0.992 | locus YLL026W, stronger effect = lower value 0.981 | locus YLL041C, strain sdh2, stronger effect = lower value 0.98 | locus YLR027C, strain aat2, stronger effect = lower value 0.99 | locus YLR039C, strain RIC1, stronger effect = lower value 1.03 | locus YLR058C, strain SHM2, stronger effect = lower value 1.01 | locus YLR102C, strain apc9, stronger effect = lower value 1 | locus YLR113W, strain HOG1, stronger effect = lower value 1.01 | locus YLR221C, strain rsa3, stronger effect = lower value 0.987 | locus YLR258W, strain gsy2, stronger effect = lower value 1 | locus YLR262C, strain YPT6 (second series), stronger effect = lower value 1 | locus YLR268W, strain sec22, stronger effect = lower value 0.991 | locus YLR320W, strain mms22, stronger effect = lower value 0.995 | locus YLR342W, strain FKS1 (second series), stronger effect = lower value 1.04 | locus YLR342W, strain FKS1, stronger effect = lower value 0.992 | locus YLR357W, strain rsc2, stronger effect = lower value 0.967 | locus YLR370C, strain arc18, stronger effect = lower value 0.989 | locus YLR371W, strain rom2, stronger effect = lower value 0.997 | locus YLR384C, strain iki3, stronger effect = lower value 0.985 | locus YLR418C, strain cdc73, stronger effect = lower value 1.04 | locus YML016C, strain PPZ1, stronger effect = lower value 1 | locus YML032C, strain rad52, stronger effect = lower value 0.996 | locus YML120C, strain ndi1, stronger effect = lower value 1.01 | locus YML124C, strain tub3, stronger effect = lower value 1.01 | locus YMR058W, strain fet3, stronger effect = lower value 0.993 | locus YMR078C, strain ctf18, stronger effect = lower value 1.01 | locus YMR125W, strain sto1, stronger effect = lower value 0.983 | locus YMR129W, stronger effect = lower value 0.987 | locus YMR205C, strain PFK2, stronger effect = lower value 1.01 | locus YMR223W, strain ubp8, stronger effect = lower value 1.01 | locus YMR231W, strain pep5, stronger effect = lower value 0.981 | locus YMR307W, strain GAS1, stronger effect = lower value 0.917 | locus YNL067W, strain RPL9B, stronger effect = lower value 1.04 | locus YNL071W, strain lat1, stronger effect = lower value 0.976 | locus YNL153C, strain GIM3, stronger effect = lower value 1.03 | locus YNL183C, strain NPR1, stronger effect = lower value 0.929 | locus YNL209W, strain ssb2, stronger effect = lower value 0.982 | locus YNL233W, strain BNI4, stronger effect = lower value 1.02 | locus YNL248C, strain rpa49, stronger effect = lower value 0.907 | locus YNL250W, strain rad50, stronger effect = lower value 1.03 | locus YNL271C, strain bni1, stronger effect = lower value 1.01 | locus YNL298W, strain CLA4, stronger effect = lower value 0.993 | locus YNL307C, strain MCK1, stronger effect = lower value 1.02 | locus YNL322C, strain KRE1 (second series), stronger effect = lower value 0.959 | locus YNR049C, strain mso1, stronger effect = lower value 0.966 | locus YNR052C, strain pop2, stronger effect = lower value 1.03 | locus YOL006C, strain TOP1, stronger effect = lower value 1.02 | locus YOL012C, strain htz1 1.17 | locus YOL147C, strain pex11, stronger effect = lower value 0.998 | locus YOR001W, strain rrp6, stronger effect = lower value 0.909 | locus YOR061W, strain CKA2, stronger effect = lower value 0.987 | locus YOR069W, strain VPS5, stronger effect = lower value 0.999 | locus YOR070C, strain gyp1, stronger effect = lower value 1 | locus YOR080W, strain dia2, stronger effect = lower value 0.978 | locus YOR083W, strain WHI5, stronger effect = lower value 1.08 | locus YOR106W, strain vam3, stronger effect = lower value 1.03 | locus YOR136W, strain idh2, stronger effect = lower value 1.01 | locus YOR144C, strain elg1, stronger effect = lower value 1 | locus YOR184W, strain ser1, stronger effect = lower value 0.981 | locus YOR231W, strain MKK1, stronger effect = lower value 0.98 | locus YOR265W, strain rbl2, stronger effect = lower value 0.976 | locus YOR270C, strain vph1, stronger effect = lower value 1.02 | locus YOR290C, strain snf2, stronger effect = lower value 0.996 | locus YOR316C, strain cot1, stronger effect = lower value 1.01 | locus YPL051W, strain arl3, stronger effect = lower value 1.02 | locus YPL078C, strain atp4, stronger effect = lower value 1.04 | locus YPL106C, strain sse1, stronger effect = lower value 0.997 | locus YPL240C, strain hsp82, stronger effect = lower value 0.976 | locus YPL256C, strain CLN2, stronger effect = lower value 0.979 | locus YPR119W, strain clb2, stronger effect = lower value 1.01 | locus YPR141C, strain kar3, stronger effect = lower value 1.01 | locus YPR163C, strain tif3, stronger effect = lower value 1.01 | locus YPR167C, strain met16, stronger effect = lower value 1.02 | strain wtn01, stronger effect = lower value 0.998
